Test results from PubChem BioAssay AID1159580 (chemical genetic matrix, 2015).
Where “and” joins values, the source holds several entries; their conditions need not be identical. Equal entries are not always repeated. About 2,000 (36%) of roughly 5,500 compounds were called active. Not shown: some 18% with an inconclusive outcome. Cut-off read from the data, not from the text of the source: active = normalized growth mostly below about 0.91 (no sharp cut-off); inconclusive = no clear call, values can overlap the other calls; inactive = mostly above about 0.92. Some of the results follow.

Assay: chemical genetic growth profiling, strain panel (AID 1159580);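 note: tested at 20 µM; growth read once vehicle control cultures reached saturation at 30 °C; 1 = growth at the plate median or of vehicle wells; lower values mean less growth of the strain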
Conditions: S. cerevisiae deletion strains, growth OD

Measured: normalized growth

CC1=C(/C=C/C(C)=C/C=C/C(C)=C/C(=O)O)C(C)(C)CCC1
inactive: locus YAL013W, strain DEP1, stronger effect = lower value 0.993 and 1.03 | locus YAL021C, strain ccr4, stronger effect = lower value 1.01 | locus YAL026C, strain drs2, stronger effect = lower value 0.958 | locus YAL030W, strain snc1, stronger effect = lower value 0.996 | locus YAL040C, strain CLN3, stronger effect = lower value 1.03 | locus YBL061C, strain skt5, stronger effect = lower value 0.952 | locus YBR009C, strain hhf1, stronger effect = lower value 0.968 | locus YBR021W, strain FUR4, stronger effect = lower value 1.04 | locus YBR023C, strain chs3, stronger effect = lower value 0.959 | locus YBR171W, strain sec66, stronger effect = lower value 1 | locus YBR229C, strain ROT2, stronger effect = lower value 1.01 | locus YBR231C, strain swc5, stronger effect = lower value 0.996 | locus YBR279W, strain paf1, stronger effect = lower value 0.994 | locus YCL011C, strain gbp2, stronger effect = lower value 0.976 | locus YCL016C, strain dcc1, stronger effect = lower value 0.951 | locus YCL029C, strain bik1, stronger effect = lower value 1.02 | locus YCL061C, strain MRC1 (second series), stronger effect = lower value 1.01 | locus YCL061C, strain MRC1, stronger effect = lower value 0.969 | locus YCL069W, strain vba3, stronger effect = lower value 1 | locus YCR088W, strain abp1, stronger effect = lower value 0.993 | locus YDL005C, strain med2, stronger effect = lower value 0.998 | locus YDL035C, strain GPR1, stronger effect = lower value 0.998 | locus YDL040C, strain nat1, stronger effect = lower value 1 | locus YDL074C, strain BRE1, stronger effect = lower value 0.995 | locus YDL101C, strain DUN1, stronger effect = lower value 1.01 | locus YDL134C, strain PPH21, stronger effect = lower value 1.01 | locus YDL185W, strain tfp1, stronger effect = lower value 1.03 | locus YDL192W, strain arf1, stronger effect = lower value 1.03 | locus YDR001C, strain nth1, stronger effect = lower value 1 | locus YDR069C, strain doa4, stronger effect = lower value 0.979 | locus YDR101C, strain arx1, stronger effect = lower value 1.03 | locus YDR150W, strain NUM1, stronger effect = lower value 1.02 and 1.01 | locus YDR159W, strain sac3, stronger effect = lower value 0.928 | locus YDR162C, strain NBP2, stronger effect = lower value 1.01 | locus YDR195W, strain ref2 1.03 | locus YDR297W, strain sur2, stronger effect = lower value 0.991 | locus YDR318W, strain mcm21, stronger effect = lower value 1.01 | locus YDR334W, strain swr1, stronger effect = lower value 1.02 | locus YDR335W, strain msn5, stronger effect = lower value 0.962 | locus YDR363W, strain ESC2, stronger effect = lower value 0.994 | locus YDR388W, stronger effect = lower value 1.03 | locus YDR502C, strain sam2, stronger effect = lower value 1.03 | locus YEL003W, strain gim4, stronger effect = lower value 1.01 | locus YEL037C, strain rad23, stronger effect = lower value 1 | locus YEL061C, strain CIN8 (second series), stronger effect = lower value 1.01 | locus YEL061C, strain CIN8, stronger effect = lower value 1.01 | locus YER002W, strain NOP16, stronger effect = lower value 1.03 | locus YER015W, strain faa2, stronger effect = lower value 0.995 | locus YER016W, strain bim1, stronger effect = lower value 0.954 | locus YER110C, stronger effect = lower value 1.04 | locus YER111C, strain swi4, stronger effect = lower value 1 | locus YER155C, strain BEM2 (second series), stronger effect = lower value 0.953 | locus YER155C, strain BEM2, stronger effect = lower value 1.01 | locus YER167W, strain BCK2, stronger effect = lower value 1.01 | locus YFR010W, strain ubp6, stronger effect = lower value 0.99 | locus YGL078C, strain dbp3, stronger effect = lower value 1.03 | locus YGL086W, strain mad1, stronger effect = lower value 1.02 | locus YGL167C, strain pmr1, stronger effect = lower value 1.02 | locus YGL173C, strain kem1, stronger effect = lower value 0.97 | locus YGL227W, strain vid30, stronger effect = lower value 1.03 | locus YGL240W, strain doc1, stronger effect = lower value 0.992 | locus YGL248W, strain PDE1, stronger effect = lower value 1.01 | locus YGL253W, strain hxk2, stronger effect = lower value 0.99 | locus YGR078C, strain PAC10, stronger effect = lower value 0.996 | locus YGR135W, strain pre9, stronger effect = lower value 1.01 | locus YGR229C, strain SMI1, stronger effect = lower value 0.996 and 0.979 | locus YGR252W, strain gcn5, stronger effect = lower value 1.08 | locus YHR013C, strain ard1, stronger effect = lower value 0.942 | locus YHR027C, strain rpn1, stronger effect = lower value 0.975 | locus YHR030C, strain SLT2, stronger effect = lower value 1.01 and 0.982 | locus YHR079C, strain IRE1 (second series), stronger effect = lower value 1.01 | locus YHR079C, strain IRE1, stronger effect = lower value 1.01 | locus YHR094C, strain hxt1, stronger effect = lower value 1.03 | locus YHR129C, strain ARP1, stronger effect = lower value 1.01 | locus YHR142W, strain chs7, stronger effect = lower value 0.957 | locus YHR200W, strain rpn10, stronger effect = lower value 1.04 | locus YIL066C, strain RNR3, stronger effect = lower value 1 | locus YIL073C, strain SPO22, stronger effect = lower value 1.04 | locus YIL125W, strain kgd1, stronger effect = lower value 1.03 | locus YIR030C, strain dcg1, stronger effect = lower value 1.03 | locus YJL092W, strain hpr5, stronger effect = lower value 0.988 | locus YJL095W, strain BCK1 (second series), stronger effect = lower value 0.987 | locus YJL095W, strain BCK1, stronger effect = lower value 0.999 and 0.96 | locus YJL115W, strain asf1, stronger effect = lower value 1 | locus YJL129C, strain trk1, stronger effect = lower value 0.963 | locus YJL134W, strain LCB3, stronger effect = lower value 1.01 | locus YJL154C, strain vps35, stronger effect = lower value 1.02 | locus YJL164C, strain tpk1, stronger effect = lower value 0.971 | locus YJL166W, strain qcr8, stronger effect = lower value 0.987 | locus YJL168C, strain set2, stronger effect = lower value 1.04 | locus YJL187C, strain SWE1 (second series), stronger effect = lower value 1.01 | locus YJL187C, strain SWE1, stronger effect = lower value 0.989 | locus YJR043C, strain POL32, stronger effect = lower value 1.01 | locus YJR066W, strain TOR1, stronger effect = lower value 0.926
active: locus YDR137W, strain rgp1, stronger effect = lower value 0.824 | locus YDR392W, strain spt3, stronger effect = lower value 0.513
